Records with an inconclusive call do not appear. Calls of active or inactive are those of the source. Unless noted, calls come from the whole dose curve; as a rule, active = well fitted curve in the direction sought with a large enough effect; inconclusive = small, poorly fitted or top-dose-only effect, or another doubt; inactive = no such curve, though single readings can be large; an effect the other way counts as inactive or inconclusive.
Columns and labels:
[1] = target: Lysosomal acid glucosylceramidase (Homo sapiens) (UniProt P04062); assay: Glucocerebrosidase-p2 (AID 348; in the data active = potency below about 10 µM; note: potency is the fitted concentration of half-maximal effect); details: purified GBA, blue fluorogenic substrate, 40 min
Lysosomal acid glucosylceramidase (Homo sapiens), sequence (P04062 whole entry, looked up): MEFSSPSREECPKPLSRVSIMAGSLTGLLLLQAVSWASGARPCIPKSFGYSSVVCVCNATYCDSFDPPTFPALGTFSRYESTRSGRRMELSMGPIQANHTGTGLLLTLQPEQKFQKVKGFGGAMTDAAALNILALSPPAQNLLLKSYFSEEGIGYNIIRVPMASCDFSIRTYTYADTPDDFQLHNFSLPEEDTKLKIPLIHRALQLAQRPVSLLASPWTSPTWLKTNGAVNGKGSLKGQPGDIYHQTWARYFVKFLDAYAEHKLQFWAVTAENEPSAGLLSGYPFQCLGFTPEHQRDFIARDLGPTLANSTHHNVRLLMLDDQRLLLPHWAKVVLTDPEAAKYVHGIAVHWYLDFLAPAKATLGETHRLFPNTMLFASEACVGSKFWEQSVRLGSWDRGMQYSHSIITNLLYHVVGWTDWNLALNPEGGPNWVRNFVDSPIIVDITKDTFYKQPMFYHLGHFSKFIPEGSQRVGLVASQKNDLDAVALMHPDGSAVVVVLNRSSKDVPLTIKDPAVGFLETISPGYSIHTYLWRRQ
Outline: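 Normal human glucocerebrosidase (0.2 nM) with blue fluorogenic substrate (80 uM final) in citrate/phosphate pH 5.9 with 10mM sodium taurocholate, 0.01% tween-20; 40 min RT, NaOH/glycine stop; fluorescence Ex 365/Em 440; AC50 from a titration from 0.6 nM upwards.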

[2] = AP1 Signaling Pathway (AID 357; active = well fitted curve in either direction with a large enough effect, not every such curve was filed as active; note: % is set by controls: 0 for no effect and ±100 for the full control effect); details: ME-180 AP-1-bla reporter, EGF-induced, beta-lactamase ratio, 5 h; at 7.69 µM (top of the series) unless noted
Outline: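 AP-1-bla ME-180 cells with beta-lactamase reporter under AP-1 response element, stimulated with EC50 EGF; compounds titrated, 5 hours at 37 degrees Celsius. CCF4 read at 460/530 nm ratio; positive and negative modulators judged by AC50.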

[3] = target: Cytochrome P450 1A2 (Homo sapiens) (UniProt P05177); assay: p450-cyp1a2 (AID 410; calls by dose curve; note: potency is the fitted concentration of half-maximal effect;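 for activity change, negative = inhibition: -100% = full effect of reference inhibitor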)
Cytochrome P450 1A2 (Homo sapiens), sequence (P05177 whole entry, looked up): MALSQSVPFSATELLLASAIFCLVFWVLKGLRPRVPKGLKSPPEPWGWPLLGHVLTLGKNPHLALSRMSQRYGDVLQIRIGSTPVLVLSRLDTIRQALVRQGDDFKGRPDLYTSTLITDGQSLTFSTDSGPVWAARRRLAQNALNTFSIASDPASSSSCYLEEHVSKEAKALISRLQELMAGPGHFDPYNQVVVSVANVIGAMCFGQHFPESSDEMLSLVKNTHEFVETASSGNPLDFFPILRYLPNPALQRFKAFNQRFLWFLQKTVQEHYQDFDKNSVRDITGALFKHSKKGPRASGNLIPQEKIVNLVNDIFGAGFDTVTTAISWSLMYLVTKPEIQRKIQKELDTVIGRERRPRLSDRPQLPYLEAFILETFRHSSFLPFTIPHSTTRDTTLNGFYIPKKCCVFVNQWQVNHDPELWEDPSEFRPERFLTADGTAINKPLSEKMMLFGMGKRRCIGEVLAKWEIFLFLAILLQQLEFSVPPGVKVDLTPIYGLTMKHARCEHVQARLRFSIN
Outline: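 Read-out is luminescence from luciferin produced by CYP1A2 demethylation of Luciferin-ME (100uM, at Km). Detection reagent stopped the 60 min NADPH-dependent reaction; signals were normalized to 57 uM furafylline.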

[4] = NFAT Signaling Pathway (AID 444; active = well fitted curve in either direction with a large enough effect, not every such curve was filed as active;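 note: carbachol stimulus at about its EC50 of 1 µM final; % is set by controls: 0 for no effect and ±100 for the full control effect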); details: Jurkat NFAT-bla M1, carbachol, beta-lactamase ratio, 5 h; at 7.69 µM (top of the series) unless noted
Outline: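 Jurkat cells carrying an NFAT-driven β-lactamase reporter and co-transfected muscarinic M1 receptor were treated with compound plus carbachol (1 uM final, an EC50 level) for 5 h at 37 °C. CCF4 loading followed for 1 h at RT; 460/530 nm ratio gave %activity.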

[5] = Stat Signaling Pathway (AID 446; active = well fitted curve in either direction with a large enough effect, not every such curve was filed as active;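 note: ME-180 cervical cancer cells given 40 pM IL-6 alongside compound; SIE-controlled beta-lactamase reporter measured as 460/530 nm FRET emission ratio; % is set by controls: 0 for no effect and ±100 for the full control effect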); details: ME-180 SIE beta-lactamase reporter, IL-6 stimulated, 5 h; at 7.69 µM (top of the series) unless noted
Outline: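 Overnight-plated ME-180 cells bearing a STAT Inducible Element beta-lactamase reporter; 5 h co-exposure to compound and 40 pM IL-6; values normalized to 300 pM IL-6 and 125 nM JAK inhibitor controls.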

[6] = target: Glucocorticoid receptor (Homo sapiens) (UniProt P04150); assay: GR-GFP Redistribution (AID 450;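 active = compounds whose dose series gives a full or clear partial fitted curve of increased nuclear translocation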; note: potency is the fitted concentration of half-maximal effect); details: U2OS GR-GFP nuclear translocation, laser cytometry, 2 h
Glucocorticoid receptor (Homo sapiens), sequence (P04150 whole entry, looked up, the tested form may be a part): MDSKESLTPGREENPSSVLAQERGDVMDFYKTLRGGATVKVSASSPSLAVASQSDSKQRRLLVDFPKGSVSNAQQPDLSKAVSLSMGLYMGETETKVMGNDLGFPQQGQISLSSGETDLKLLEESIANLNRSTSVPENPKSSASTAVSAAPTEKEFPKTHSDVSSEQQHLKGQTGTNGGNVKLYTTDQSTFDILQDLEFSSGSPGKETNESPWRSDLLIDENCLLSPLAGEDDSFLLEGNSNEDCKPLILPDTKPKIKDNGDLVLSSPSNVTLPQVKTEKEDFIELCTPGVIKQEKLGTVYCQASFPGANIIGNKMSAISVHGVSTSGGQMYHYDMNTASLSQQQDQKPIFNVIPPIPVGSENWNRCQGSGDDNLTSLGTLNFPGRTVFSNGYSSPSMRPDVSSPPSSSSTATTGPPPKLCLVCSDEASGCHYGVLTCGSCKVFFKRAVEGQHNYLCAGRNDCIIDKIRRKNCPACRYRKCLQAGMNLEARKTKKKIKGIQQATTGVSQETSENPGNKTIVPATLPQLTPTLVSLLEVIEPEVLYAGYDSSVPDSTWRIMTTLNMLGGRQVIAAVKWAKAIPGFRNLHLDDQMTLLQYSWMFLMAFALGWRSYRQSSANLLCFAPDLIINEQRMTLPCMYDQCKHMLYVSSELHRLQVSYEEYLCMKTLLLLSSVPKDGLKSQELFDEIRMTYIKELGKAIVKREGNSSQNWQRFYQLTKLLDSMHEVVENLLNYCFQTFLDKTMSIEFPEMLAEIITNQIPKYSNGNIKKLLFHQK

[7] = target: Glucocorticoid receptor (Homo sapiens) (UniProt P04150); assay: GR-EFC Redistribution (AID 451; calls by dose curve; note: potency is the fitted concentration of half-maximal effect); details: CHO-K1 GR-EFC translocation, beta-gal luminescence, 2 h
Outline: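 CHO-K1 cells stably expressing nuclear-localized β-gal enzyme acceptor and GR fused C-terminally to the enzyme donor fragment; ligand-driven nuclear translocation restores β-gal by complementation. Compounds titrated up to 46 uM final, 2 h at 37 °C; luminescence read.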

[8] = target: Mitogen-activated protein kinase 10 (Mus musculus) (UniProt Q61831); assay: JNK3 AlphaScreen Assay (AID 530; active = well fitted curve in either direction with a large enough effect, not every such curve was filed as active;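 note: kinase came from lysate of stimulated human HepG2 cells; signal reports phosphorylation of biotinylated GST-cJun 1-79 at Ser73 with 10 µM ATP; % is set by controls: 0 for no effect and ±100 for the full control effect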)
Outline: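 Biotinylated GST-cJun(1-79) served as substrate for JNK3 in HepG2 lysates stimulated with IL-1beta and TNF-alpha. ATP was 10 uM final, pH 7.6. Ser73 phosphorylation was quantified by AlphaScreen (680 nm excitation).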

[9] = target: 3',5'-cyclic-AMP phosphodiesterase 4B (Homo sapiens) (UniProt Q07343); assay: qHTS Assay for Inhibitors of PDE-IV (AID 607; active = well fitted activation curve with a large enough effect in the main read-out, with a control signal flat, not every such curve was filed as active; note: % of control where 0% means no effect)
3',5'-cyclic-AMP phosphodiesterase 4B (Homo sapiens), sequence (Q07343 whole entry, looked up): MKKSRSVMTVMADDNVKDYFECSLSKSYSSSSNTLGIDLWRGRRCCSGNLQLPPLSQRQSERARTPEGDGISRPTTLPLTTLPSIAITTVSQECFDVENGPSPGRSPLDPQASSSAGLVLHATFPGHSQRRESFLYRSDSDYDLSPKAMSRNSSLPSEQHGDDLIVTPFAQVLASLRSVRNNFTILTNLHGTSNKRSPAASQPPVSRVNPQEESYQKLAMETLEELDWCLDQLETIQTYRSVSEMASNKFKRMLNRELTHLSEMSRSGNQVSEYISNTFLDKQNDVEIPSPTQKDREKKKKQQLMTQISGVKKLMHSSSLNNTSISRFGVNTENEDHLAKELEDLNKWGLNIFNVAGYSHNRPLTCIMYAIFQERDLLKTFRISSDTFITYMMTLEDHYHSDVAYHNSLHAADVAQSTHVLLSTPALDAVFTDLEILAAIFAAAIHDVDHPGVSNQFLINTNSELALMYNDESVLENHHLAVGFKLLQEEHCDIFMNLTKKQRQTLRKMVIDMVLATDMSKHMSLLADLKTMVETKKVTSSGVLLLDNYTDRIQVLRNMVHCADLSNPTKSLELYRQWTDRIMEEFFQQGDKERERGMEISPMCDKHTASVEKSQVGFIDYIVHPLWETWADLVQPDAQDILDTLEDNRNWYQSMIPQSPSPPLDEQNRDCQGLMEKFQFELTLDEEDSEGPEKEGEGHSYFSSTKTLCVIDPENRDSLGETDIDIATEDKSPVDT
Outline: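 Live HEK293 cells with a modified cyclic nucleotide-gated (CNG) channel report intracellular cAMP via membrane-potential dye fluorescence (ex 535/em 590 nm). Endogenous PDE-IV was targeted. Compounds were tested at up to 22.9 uM final; RO 20-1724 100 uM served as control.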

[10] = target: Cytochrome P450 3A4 (Homo sapiens) (UniProt P08684); assay: qHTS Assay for Activators of Cytochrome P450 3A4 (AID 885); note: nearly all actives have a fitted effect of over 65% in size
Cytochrome P450 3A4 (Homo sapiens), sequence (P08684 whole entry, looked up): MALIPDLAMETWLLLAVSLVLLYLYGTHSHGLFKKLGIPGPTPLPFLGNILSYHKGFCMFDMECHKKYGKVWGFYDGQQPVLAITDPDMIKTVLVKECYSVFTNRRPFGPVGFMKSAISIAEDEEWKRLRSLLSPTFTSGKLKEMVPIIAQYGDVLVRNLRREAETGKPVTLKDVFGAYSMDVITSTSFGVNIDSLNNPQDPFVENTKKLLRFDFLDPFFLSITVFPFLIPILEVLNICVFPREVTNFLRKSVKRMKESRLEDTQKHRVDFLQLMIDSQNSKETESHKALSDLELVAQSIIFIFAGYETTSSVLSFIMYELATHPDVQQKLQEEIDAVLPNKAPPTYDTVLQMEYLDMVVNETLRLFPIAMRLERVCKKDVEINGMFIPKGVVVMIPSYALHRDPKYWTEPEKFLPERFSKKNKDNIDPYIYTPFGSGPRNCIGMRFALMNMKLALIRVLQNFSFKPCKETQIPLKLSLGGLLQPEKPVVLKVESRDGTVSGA
Outline: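 Using 20nM recombinant human CYP3A4 in potassium phosphate (200mM), substrate Luciferin-PPXE at 25uM, luminescent luciferin detection followed a 60-min RT NADPH reaction; data scaled to 57 uM ketoconazole.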

[11] = target: Dual specificity protein kinase CLK4 (Homo sapiens) (UniProt Q9HAZ1); assay: qHTS Assay for Inhibitors of CDC-like Kinase 4 (Kinase-Glo Assay) (AID 1770); note: nearly all actives have a fitted effect of over 65% in size; note: potency is the fitted concentration of half-maximal effect
Dual specificity protein kinase CLK4 (Homo sapiens), sequence (Q9HAZ1 whole entry, looked up): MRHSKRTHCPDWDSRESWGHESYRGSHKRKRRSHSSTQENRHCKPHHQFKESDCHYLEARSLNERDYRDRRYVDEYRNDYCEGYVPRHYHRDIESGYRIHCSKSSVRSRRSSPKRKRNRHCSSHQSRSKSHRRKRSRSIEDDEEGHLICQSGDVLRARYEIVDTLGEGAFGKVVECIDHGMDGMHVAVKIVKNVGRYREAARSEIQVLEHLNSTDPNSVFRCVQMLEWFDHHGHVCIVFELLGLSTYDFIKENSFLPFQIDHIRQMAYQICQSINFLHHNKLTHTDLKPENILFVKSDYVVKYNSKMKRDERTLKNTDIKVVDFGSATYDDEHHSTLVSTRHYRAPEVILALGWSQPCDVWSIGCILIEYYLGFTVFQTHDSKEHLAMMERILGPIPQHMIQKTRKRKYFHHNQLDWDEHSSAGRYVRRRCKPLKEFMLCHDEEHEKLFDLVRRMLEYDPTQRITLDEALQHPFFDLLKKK
Outline: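 25 nM Clk4 with 100 uM RS repeat peptide and 1 uM ATP (final) in Tris pH7.5, 10 mM MgCl2, 4.5 h at room temperature. Remaining ATP measured by Kinase-Glo luciferase luminescence.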

[12] = target: Dual specificity protein kinase CLK4 (Homo sapiens) (UniProt Q9HAZ1); assay: qHTS Assay for Inhibitors of CDC-like Kinase 4 (ADP-Glo Assay) (AID 1771); note: nearly all actives have a fitted effect of over 70% in size; note: potency is the fitted concentration of half-maximal effect
Outline: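 In this ADP-Glo format, 1 uM ATP and 100 uM RS peptide served as substrates for 25 nM Clk4 in Mg2+/EGTA/DTT/Triton buffer; reactions ran 1 hr at room temperature before luminescent ADP quantification.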

[13] = target: Ubiquitin carboxyl-terminal hydrolase 1 (Homo sapiens) (UniProt O94782); assay: Inhibitors of USP1/UAF1: Pilot qHTS (AID 504865);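 note: rhodamine fluorescence freed from ubiquitin-rhodamine substrate followed over time; top concentration of the series differs between compounds; % is set by controls: 0 for no effect and ±100 for the full control effect; nearly all actives have a fitted effect of over 35% in size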
Ubiquitin carboxyl-terminal hydrolase 1 (Homo sapiens), sequence (O94782 whole entry, looked up): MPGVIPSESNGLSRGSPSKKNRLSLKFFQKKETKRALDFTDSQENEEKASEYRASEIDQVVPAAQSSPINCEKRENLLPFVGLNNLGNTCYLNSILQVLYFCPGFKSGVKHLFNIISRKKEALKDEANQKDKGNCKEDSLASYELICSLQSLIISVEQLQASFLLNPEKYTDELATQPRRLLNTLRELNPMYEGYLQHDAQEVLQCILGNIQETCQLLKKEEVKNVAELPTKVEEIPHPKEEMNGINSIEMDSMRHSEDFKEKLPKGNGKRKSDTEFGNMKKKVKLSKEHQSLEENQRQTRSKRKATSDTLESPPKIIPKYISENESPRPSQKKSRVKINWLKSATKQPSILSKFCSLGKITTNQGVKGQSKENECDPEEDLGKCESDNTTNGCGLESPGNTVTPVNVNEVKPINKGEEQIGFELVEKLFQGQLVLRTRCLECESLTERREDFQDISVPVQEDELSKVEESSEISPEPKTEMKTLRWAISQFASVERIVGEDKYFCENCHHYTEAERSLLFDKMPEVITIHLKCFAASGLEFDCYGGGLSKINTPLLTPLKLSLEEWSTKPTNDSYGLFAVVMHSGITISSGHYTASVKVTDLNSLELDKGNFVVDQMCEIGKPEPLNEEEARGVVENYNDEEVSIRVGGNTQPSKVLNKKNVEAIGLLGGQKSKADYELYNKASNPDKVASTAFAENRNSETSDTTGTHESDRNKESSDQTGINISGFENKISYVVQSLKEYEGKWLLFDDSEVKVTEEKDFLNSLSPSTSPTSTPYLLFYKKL
Outline: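 USP1/UAF1 complex at 1 nM preincubated 15 min at room temperature with compound, then Ub-Rho substrate added at 150 nM final. Fluorescence (480/540 nm) read kinetically in 50 mM HEPES pH 7.8, 0.5 mM EDTA, 1 mM TCEP, 0.1 mg/ml BSA, 0.01% Tween-20.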

[14] = Primary qHTS for small molecule stabilizers of the endoplasmic reticulum resident proteome: Secreted ER Calcium Modulated Protein (SERCaMP) assay (AID 1508630); note: % is set by controls: 0 for no effect and ±100 for the full control effect
Outline: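 The SH-SY5Y reporter protocol was run at 3 concentrations up to 38.3 uM (primary) or 11 concentrations (follow-up): 16 h compound, 100 nM thapsigargin for 4 h, then extracellular luciferase luminescence.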

[15] = target: Cytochrome P450 2C9 (Homo sapiens) (UniProt P11712); assay: qHTS Assay for Inhibitors and Substrates of Cytochrome P450 2C9 (AID 883); note: % is set by controls: 0 for no effect and ±100 for the full control effect; nearly all actives have a fitted effect of over 60% in size
Outline: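 A luminogenic readout tracked human CYP2C9 (10nM) converting deoxyluciferin (100uM, at KM) in 25mM KPO4 during 60 min at 37C with regenerated NADPH. Values normalized to 57uM sulphaphenazole as complete inhibition.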

[16] = qHTS Assay for Identification of Small Molecule Agonists for Hypoxia Response Element Signaling Pathway (AID 914; active = well fitted activation curve with a large enough effect in the signal ratio, with a control signal flat, not every such curve was filed as active; the % refers to the signal ratio; note: potency is the fitted concentration of half-maximal effect); details: ME-180 (cervical carcinoma) HRE-bla reporter, beta-lactamase ratio, CoCl2, 17 h; activation: active compounds read high
Outline: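 qHTS titration; ME-180 HRE-bla cells; EC50 CoCl2 co-treatment, 17 h at 37 degrees Celsius; CCF4 dye, ex 405nm, em 460nm and 530nm; %Activity from ratio; AC50.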

[17] = target: Dual specificity protein kinase CLK4 (Homo sapiens) (UniProt Q9HAZ1); assay: qHTS Assay for Inhibitors of CDC-like Kinase 4 (ADP-FP Assay) (AID 1795);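 note: recombinant human CLK4 phosphorylating RS repeat peptide at 1 µM ATP; % is set by controls: 0 for no effect and ±100 for the full control effect; nearly all actives have a fitted effect of over 60% in size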
Outline: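 Recombinant Clk4 (6.25 nM) phosphorylated 100 uM RS repeat peptide with 1 uM ATP in 25 mM Tris pH 7.5, 10 mM MgCl2, 0.5 mM EGTA, 2.5 mM DTT, 0.01% Triton X-100 for 1 h. ADP was detected by Transcreener ADP2 competitive fluorescence polarization after 30 min at room temperature.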

[18] = target: Cytochrome P450 3A4 (Homo sapiens) (UniProt P08684); assay: qHTS Assay for Inhibitors and Substrates of Cytochrome P450 3A4 (AID 884); note: potency is the fitted concentration of half-maximal effect; nearly all actives have a fitted effect of over 50% in size
Outline: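 Luminescent readout of luciferin produced by CYP3A4 (20 nM) dealkylation of Luciferin-PPXE, 25 uM (its KM). NADPH-driven reaction ran 60 min at RT after 10 min compound preincubation; data scaled to 57 uM ketoconazole as 100% inhibition.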

[19] = target: Cytochrome P450 2C19 (Homo sapiens) (UniProt P33261); assay: qHTS Assay for Inhibitors and Substrates of Cytochrome P450 2C19 (AID 899); note: potency is the fitted concentration of half-maximal effect; nearly all actives have a fitted effect of over 60% in size
Cytochrome P450 2C19 (Homo sapiens), sequence (P33261 whole entry, looked up): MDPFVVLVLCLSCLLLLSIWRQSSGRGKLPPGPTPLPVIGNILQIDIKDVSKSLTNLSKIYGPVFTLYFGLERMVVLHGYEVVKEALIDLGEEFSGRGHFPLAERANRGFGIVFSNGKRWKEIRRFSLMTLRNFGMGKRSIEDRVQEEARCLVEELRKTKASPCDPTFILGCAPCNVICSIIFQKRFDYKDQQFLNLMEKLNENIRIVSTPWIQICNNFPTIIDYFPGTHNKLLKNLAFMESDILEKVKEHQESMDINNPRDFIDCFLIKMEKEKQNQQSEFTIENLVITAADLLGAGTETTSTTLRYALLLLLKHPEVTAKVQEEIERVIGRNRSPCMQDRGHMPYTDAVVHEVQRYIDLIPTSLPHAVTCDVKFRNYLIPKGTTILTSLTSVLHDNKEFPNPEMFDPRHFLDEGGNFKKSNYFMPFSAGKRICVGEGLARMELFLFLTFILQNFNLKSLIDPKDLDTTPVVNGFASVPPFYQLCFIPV
Outline: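 NADPH-dependent conversion of Luciferin-H EGE (10uM, at KM) by 5nM enzyme in 50mM KPO4, 60 min at 37C following 10 min compound preincubation. Stopped with luciferin detection buffer; luminescence read after 20 min.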

c1cncc(-c2ccc3ncnc(NCCN4CCOCC4)c3c2)c1
active: Potency [3] 1 µM | Potency [11] 15.8 µM | Potency [12] 17.8 µM
inactive: Potency [1] > 11.4 µM | activity change, negative = inhibition [2] -1.94% | activity change, negative = inhibition [4] 26% | activity, negative = inhibition [5] 2.95% | Potency [6] > 46 µM | Potency [7] > 46 µM | Potency [8] | Potency [9] | Potency [10] | Potency [13] | outcome [14]

CCNc1ncc2nc(-c3ccccc3)c(=O)n(C)c2n1
inactive: Potency [1] > 11.4 µM | activity change, negative = inhibition [2] -13.4% | activity change, negative = inhibition [4] -7.59% | activity, negative = inhibition [5] -9.07% | Potency [6] > 9.22 µM | Potency [7] > 46 µM | Potency [8] | Potency [11] | Potency [12] | Potency [13] | outcome [14]
active: Potency [3] 0.398 µM

CN(C)c1ncc2nc(-c3cc(F)cc(F)c3)c(=O)n(Cc3ccc(F)cc3)c2n1
active: Potency [16] 3.16 µM
inactive: Potency [3] | Potency [6] > 46 µM | Potency [7] > 46 µM | Potency [8] | Potency [9] | Potency [15] | Potency [10] | Potency [11] | Potency [12] | Potency [17] | Potency [13] | outcome [14]

FC(F)(F)c1ccccc1-c1cncnc1NCc1cccnc1
active: Potency [3] 20 µM | Potency [18] 0.631 µM | Potency [19] 2.51 µM
inactive: Potency [1] > 11.4 µM | activity change, negative = inhibition [2] -13.4% | activity change, negative = inhibition [4] -6.58% | activity, negative = inhibition [5] -1.05% | Potency [6] > 46 µM | Potency [7] > 46 µM | Potency [8] | Potency [9] | Potency [10] | Potency [11] | Potency [12] | Potency [13] | outcome [14]

COCCn1c(=O)c(-c2cc(F)cc(F)c2)nc2cnc(N(C)C)nc21
active: Potency [3] 5.01 µM
inactive: Potency [1] > 11.4 µM | activity change, negative = inhibition [2] 3.27% | activity change, negative = inhibition [4] -6.48% | activity, negative = inhibition [5] -2% | Potency [6] > 9.22 µM | Potency [7] > 46 µM | Potency [8] | Potency [9] | Potency [11] | Potency [12] | Potency [13] | outcome [14]

O=c1c(-c2cc(F)cc(F)c2)nc2cnc(N3CCNCC3)nc2n1Cc1ccc(F)cc1
inactive: Potency [6] > 9.22 µM | Potency [7] > 46 µM | Potency [8] | Potency [9] | Potency [11] | Potency [12] | Potency [17] | outcome [14]

COc1ccc2[nH]cc(CCNc3cc(-c4ccc(C(=O)N(C)C)cc4)ncn3)c2c1
active: Potency [3] 20 µM | Potency [18] 6.31 µM | Potency [11] 10 µM | Potency [12] 10 µM
inactive: Potency [1] > 11.4 µM | activity change, negative = inhibition [2] -10.4% | activity change, negative = inhibition [4] 0.0562% | activity, negative = inhibition [5] -10.6% | Potency [6] > 46 µM | Potency [7] > 46 µM | Potency [8] | Potency [9] | Potency [13] | outcome [14]
